Test results as given in PubChem BioAssay AID1159580 (chemical genetic matrix, 2015).
Values joined by “and” are separate entries in the source; they are usually repeats but may differ in a detail not shown here. Identical values can stand only once. Screen size: about 5,500 compounds; about 2,000 (36%) were called active. Not shown: some 18% with an inconclusive outcome. No stated cut-off is given here; in the data, active means normalized growth mostly below about 0.91 (no sharp cut-off); inconclusive means no clear call, values can overlap the other calls; inactive means mostly above about 0.92. The list shows a part of the results.

Test: chemical genetic growth profiling, strain panel (AID 1159580);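 further: tested at 20 µM; growth read once vehicle control cultures reached saturation at 30 °C; 1 = growth at the plate median or of vehicle wells; lower values mean less growth of the strain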
Details: S. cerevisiae deletion strains, growth OD

Measured: normalized growth

CCOC(=O)[C@H](CCc1ccccc1)N[C@@H](C)C(=O)N1CCC[C@H]1C(=O)O
inactive: locus YAL021C, strain ccr4, active compounds read low 0.98 | locus YAL026C, strain drs2, active compounds read low 1 | locus YAL030W, strain snc1, active compounds read low 0.992 | locus YBL061C, strain skt5, active compounds read low 0.987 | locus YBR009C, strain hhf1, active compounds read low 1.01 | locus YBR021W, strain FUR4, active compounds read low 1.01 | locus YBR023C, strain chs3, active compounds read low 0.988 | locus YBR171W, strain sec66, active compounds read low 0.979 | locus YBR229C, strain ROT2, active compounds read low 1 | locus YBR231C, strain swc5, active compounds read low 1 | locus YBR279W, strain paf1, active compounds read low 0.973 | locus YCL011C, strain gbp2, active compounds read low 0.976 | locus YCL016C, strain dcc1, active compounds read low 0.969 | locus YCL029C, strain bik1, active compounds read low 1.02 | locus YCL061C, strain MRC1, active compounds read low 1.01 | locus YCL069W, strain vba3, active compounds read low 0.988 | locus YCR088W, strain abp1, active compounds read low 0.995 | locus YDL005C, strain med2, active compounds read low 0.995 | locus YDL035C, strain GPR1, active compounds read low 1.03 | locus YDL040C, strain nat1, active compounds read low 0.992 | locus YDL074C, strain BRE1, active compounds read low 1.02 | locus YDL101C, strain DUN1, active compounds read low 1.01 | locus YDL134C, strain PPH21, active compounds read low 1.01 | locus YDL185W, strain tfp1, active compounds read low 1.01 | locus YDL192W, strain arf1, active compounds read low 1.01 | locus YDR001C, strain nth1, active compounds read low 0.996 | locus YDR069C, strain doa4, active compounds read low 0.984 | locus YDR101C, strain arx1, active compounds read low 0.994 | locus YDR137W, strain rgp1, active compounds read low 0.988 | locus YDR159W, strain sac3, active compounds read low 0.937 | locus YDR162C, strain NBP2, active compounds read low 1.01 | locus YDR195W, strain ref2 0.981 | locus YDR297W, strain sur2, active compounds read low 1 | locus YDR318W, strain mcm21, active compounds read low 1.02 | locus YDR334W, strain swr1, active compounds read low 0.998 | locus YDR335W, strain msn5, active compounds read low 0.991 | locus YDR388W, active compounds read low 1.02 | locus YDR392W, strain spt3, active compounds read low 0.923 | locus YDR502C, strain sam2, active compounds read low 1.01 | locus YEL003W, strain gim4, active compounds read low 1 | locus YEL037C, strain rad23, active compounds read low 0.988 | locus YEL061C, strain CIN8 (second series), active compounds read low 0.999 | locus YEL061C, strain CIN8, active compounds read low 0.999 | locus YER015W, strain faa2, active compounds read low 1 | locus YER016W, strain bim1, active compounds read low 0.98 | locus YER110C, active compounds read low 1.02 | locus YER111C, strain swi4, active compounds read low 0.985 | locus YER155C, strain BEM2 (second series), active compounds read low 1.02 | locus YER155C, strain BEM2, active compounds read low 0.996 | locus YER167W, strain BCK2, active compounds read low 0.997 | locus YFR010W, strain ubp6, active compounds read low 1.01 | locus YGL078C, strain dbp3, active compounds read low 1.01 | locus YGL086W, strain mad1, active compounds read low 0.998 | locus YGL167C, strain pmr1, active compounds read low 0.99 | locus YGL173C, strain kem1, active compounds read low 0.995 | locus YGL227W, strain vid30, active compounds read low 0.996 | locus YGL240W, strain doc1, active compounds read low 0.985 | locus YGL248W, strain PDE1, active compounds read low 1 | locus YGL253W, strain hxk2, active compounds read low 0.987 | locus YGR078C, strain PAC10, active compounds read low 1.02 | locus YGR135W, strain pre9, active compounds read low 1.02 | locus YGR252W, strain gcn5, active compounds read low 1.05 | locus YHR013C, strain ard1, active compounds read low 0.967 | locus YHR027C, strain rpn1, active compounds read low 1.01 | locus YHR030C, strain SLT2, active compounds read low 0.998 and 1.03 | locus YHR079C, strain IRE1 (second series), active compounds read low 1.01 | locus YHR079C, strain IRE1, active compounds read low 1.05 | locus YHR094C, strain hxt1, active compounds read low 1.01 | locus YHR129C, strain ARP1, active compounds read low 0.998 | locus YHR142W, strain chs7, active compounds read low 0.98 | locus YHR200W, strain rpn10, active compounds read low 1.01 | locus YIL066C, strain RNR3, active compounds read low 1.01 | locus YIL073C, strain SPO22, active compounds read low 1.07 | locus YIL125W, strain kgd1, active compounds read low 1.01 | locus YIR030C, strain dcg1, active compounds read low 1.01 | locus YJL092W, strain hpr5, active compounds read low 1 | locus YJL095W, strain BCK1 (second series), active compounds read low 1 | locus YJL095W, strain BCK1, active compounds read low 1.02 and 1.03 | locus YJL115W, strain asf1, active compounds read low 0.989 | locus YJL129C, strain trk1, active compounds read low 0.954 | locus YJL134W, strain LCB3, active compounds read low 1 | locus YJL154C, strain vps35, active compounds read low 0.99 | locus YJL164C, strain tpk1, active compounds read low 0.98 | locus YJL166W, strain qcr8, active compounds read low 1 | locus YJL168C, strain set2, active compounds read low 1.01 | locus YJL187C, strain SWE1 (second series), active compounds read low 1.01 | locus YJR043C, strain POL32, active compounds read low 1.03 | locus YJR066W, strain TOR1, active compounds read low 0.985
